G9a inh = G9a (human) methyltransferase inhibition | actives 8.8% (n = 350,000) | G9a H3K9 monomethylation, AlphaScreen, 2 h | Potency, µM (highest dose often 102 µM), without a hit: at the highest dose activity, negative = inhibition, hits mostly inhibitors | AID 504332; also: % is scaled to controls: 0 for no effect and ±100 for the full control effect; nearly all actives have a fitted effect of over 75% in size
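Readings reflect AlphaScreen signal from monomethyl-H3K9 antibody detection. HMT at 20 nM; substrate b-H3K9 500 nM; cofactor SAM 20 uM; 2 h RT reaction; compounds tested as titrations in qHTS with 15 min preincubation.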
L3MBTL1 block = blocks human L3MBTL1. Q9Y468. AlphaScreen L3MBTL1–H3K9me1 peptide binding. Potency, µM (doses to about 57.1 µM), for the others: at the highest dose activity, negative = inhibition, hits mostly inhibitors. actives 0.66% (n = 230,000). AID 485360; also: % is scaled to controls: 0 for no effect and ±100 for the full control effect; nearly all actives have a fitted effect of over 60% in size
Target sequence (Q9Y468 whole entry, looked up): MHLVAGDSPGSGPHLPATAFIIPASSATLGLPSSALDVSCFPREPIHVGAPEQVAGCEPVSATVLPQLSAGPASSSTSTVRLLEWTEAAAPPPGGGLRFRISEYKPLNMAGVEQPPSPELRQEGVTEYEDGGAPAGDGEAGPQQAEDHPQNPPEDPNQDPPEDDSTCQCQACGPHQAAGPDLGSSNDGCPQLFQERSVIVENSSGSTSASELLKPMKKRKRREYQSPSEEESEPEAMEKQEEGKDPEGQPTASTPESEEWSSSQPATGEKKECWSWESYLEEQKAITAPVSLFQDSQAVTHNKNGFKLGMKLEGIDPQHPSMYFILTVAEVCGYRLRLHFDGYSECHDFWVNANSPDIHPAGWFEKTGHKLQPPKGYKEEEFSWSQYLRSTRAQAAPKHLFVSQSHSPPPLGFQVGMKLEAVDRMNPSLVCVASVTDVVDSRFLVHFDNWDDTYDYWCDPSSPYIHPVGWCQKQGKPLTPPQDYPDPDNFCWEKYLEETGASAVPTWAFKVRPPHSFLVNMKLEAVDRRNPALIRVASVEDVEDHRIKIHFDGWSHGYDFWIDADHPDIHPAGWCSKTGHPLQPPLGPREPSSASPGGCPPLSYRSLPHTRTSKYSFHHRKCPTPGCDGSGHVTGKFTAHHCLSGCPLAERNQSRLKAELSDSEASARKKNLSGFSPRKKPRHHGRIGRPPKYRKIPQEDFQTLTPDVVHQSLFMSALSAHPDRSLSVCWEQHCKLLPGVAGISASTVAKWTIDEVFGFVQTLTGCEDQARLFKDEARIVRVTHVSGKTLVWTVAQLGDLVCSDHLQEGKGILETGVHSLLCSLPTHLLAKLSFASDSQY
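First, the protein-peptide complex forms for 30 min at room temperature (L3MBTL1 50 nM, biotinylated H3K9me1 peptide 75 nM). Next, compounds are pin-transferred and incubated 30 min. Finally, AlphaScreen beads are added and read after 30 min.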
BAZ2B block = BAZ2B (human) inhibition; AlphaScreen BAZ2B-H3K14Ac peptide displacement; Q9UIF8; actives 4.4% (n = 360,000); AID 504333; Potency, µM (highest dose often 114 µM), for inactives: at the highest dose activity change, negative = inhibition, hits mostly inhibitors; also: % is scaled to controls: 0 for no effect and ±100 for the full control effect; nearly all actives have a fitted effect of over 60% in size
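BAZ2B 50 nM plus b-H3(5-23)K14Ac 50 nM, PBS pH 7.4/0.01% Tween-20, 30 min RT; compound added (max 110 uM), 30 min RT; streptavidin donor/Ni-chelate acceptor beads 10 ug/mL final, 20 min dark; AlphaScreen read.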
JMJD2A Tudor inh = blocks the human JMJD2A Tudor domain. O75164. AlphaScreen JMJD2A-Tudor / H3K4me3 peptide binding. Potency, µM (series often up to 114 µM), for inactives: top-dose activity change, negative = inhibition, actives largely listed as inhibitors. actives 4.4% (n = 390,000). AID 504339; also: % is scaled to controls: 0 for no effect and ±100 for the full control effect; nearly all actives have a fitted effect of over 50% in size
HP1b binding inh = inhibitors of HP1-beta chromodomain binding to methylated histone tails; P83916; AlphaScreen HP1-beta / biotin-H3K9me3 peptide binding; Potency, µM (highest dose often 114 µM), for the others: at the highest dose activity change, negative = inhibition, actives largely listed as inhibitors; actives 0.56% (n = 390,000); also: nearly all actives have a fitted effect of over 70% in size
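AlphaScreen: HP1-beta (50 nM) preformed 30 min with biotin-H3(1-18)K9me3 peptide (50 nM) in PBS pH 7.4, 0.01% Tween-20. Compound added for 30 min at RT, then streptavidin donor/nickel chelate acceptor beads (10 ug/mL) for 30 min.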
Starred values were filed as active, the others as inactive; ? = inconclusive; . = no result given; [ ] = dose if it differs, or a comment. In the library only some 11% were active in any assay of this set; here they are far more common. Calls follow the shape of the dose curve; as a rule, active = well fitted inhibition curve with a large enough effect; inconclusive = small, poorly fitted or top-dose-only effect; inactive = no such curve, though single readings can be large or run the other way. Potency is read from the fitted curve at half-maximal effect.

SMILES	G9a inh	L3MBTL1 block	BAZ2B block	JMJD2A Tudor inh	HP1b binding inh
COc1ccc(C2=NN(CC(=O)NCCCN(C)c3ccccc3)C(=O)CC2)cc1	?	.	?	?	-13.4%
COC(=O)CCCC1=CC2=CC(=O)C(C)(OC(=O)CCc3ccccc3)C(=O)C2=CO1 (centres undefined)	-36.2%[59 µM]	.	56.2µM*	79.4µM*	-22.0%
CC(C)=C[C@@H]1C[C@H](C)[C@H]2CC[C@H](C)c3c(O)c(O)c(C)c1c32	6.3%[0.501 µM]	-7.3%	56.2µM*	39.8µM*	?
CC1CC(=O)C2=C(C1)Nc1nc3ccccc3n1C2c1cccnc1 (centres undefined)	.	2.5%	-5.0%	-13.7%	24.1%
CC1C(=O)N2CCCc3cc(NC(=O)COc4ccc(Cl)cc4)cc1c32 (centres undefined)	50.1µM*	3.5%	-2.9%	-9.2%	14.9%
Cc1cc(/C=N/NC(=O)C(O)(c2ccccc2)c2ccccc2)c(C)n1-c1ccccc1	?	-14.8%	?	?	17.3%
O=C(N/N=C/c1ccc(OC(=O)c2ccccc2)cc1)c1cccnc1	20µM*	.	?	-27.8%	?
Cc1ccc(/C=N/N2CCN(c3ccccc3)CC2)cc1	-13.4%	6.4%	14.5%	-3.4%	22.4%
CCn1c(=O)c(C(=O)CN(C)Cc2cccc(OC)c2OC)c(N)n(Cc2ccccc2)c1=O	25.1µM*	11.6%	-5.6%	?	?
Cn1c(SCC(=O)NC(=O)Cc2ccccc2)nnc1-c1ccc(F)cc1	.	7.5%	.	-16.6%	-12.9%
CC1CCCC(C)N1S(=O)(=O)c1ccc(NC(=O)CNC2CCCC2)cc1 (centres undefined)	44.7µM*	.	-4.4%	-17.3%	2.2%
C=C1CCC[C@]2(C)C[C@H]3OC(=O)C(CNCCN(C)C)[C@H]3CC12 (some centres undefined)	0.1%[12.7 µM]	.	-6.6%	-17.4%	27.6%
Cc1c(CNCCCc2ccccc2)c(C(=O)O)c(C)n1Cc1ccc(Cl)cc1	-1.7%[59 µM]	.	?	?	-5.3%
O=C(CN1C(=O)/C(=C/c2ccccc2)SC1=S)NC1CCS(=O)(=O)C1 (centres undefined)	-8.9%	.	-15.3%	8.9%	42.6%
Cc1ccc(-c2nc(NC(=O)CSc3nc(C)nc4sc5c(c34)CCCC5)ns2)cc1	-7.8%[59 µM]	.	1.6%	-15.5%	21.2%
O=C(c1ccc2c(c1)N(Cc1ccccc1)C(=O)c1ccccc1S2(=O)=O)N1CCN(c2ccccn2)CC1	-5.5%[59 µM]	.	-20.1%	-14.8%	30.9%
C[N+](C)(C)CCCN(Cc1ccc2c(c1)OCO2)C(=O)NC1CCCCC1	50.1µM*	-2.2%	-29.6%	?	4.2%
O=C(NCCOCCn1c(=O)oc2ccccc21)Nc1cccc(Cl)c1	-6.2%[59 µM]	.	-9.3%	-10.7%	31.1%
Cc1ccc(NC(=O)C2CCN(S(=O)(=O)c3ccc4c(c3)CCCC(=O)N4)CC2)c(Cl)c1	-4.3%[59 µM]	.	4.8%[57.1 µM]	-6.5%	37.6%
Nc1c(C(=O)N/N=C/c2ccccc2Cl)oc2nc(-c3ccccc3)cc(-c3ccco3)c12	20µM*	-17.2%	-22.7%	-21.4%	29.9%
Cc1csc(SC(C)C(=O)NCC2CCCO2)n1 (centres undefined)	39.8µM*	-3.5%	-2.6%	-2.7%	33.3%
Cc1cc(C(=O)N/N=C/c2cc([N+](=O)[O-])ccc2O)c2ccccc2n1	32.0%[59 µM]	17.8µM*	17.8µM*	25.1µM*	24.7%
CCC(C)NCCCCOc1ccc(C)cc1[N+](=O)[O-] (centres undefined)	28.4%[0.501 µM]	1.7%	44.7µM*	3.55µM*	?
O=C(CN1C(=O)C(c2ccc(F)cc2)=NC12CCCCCC2)Nc1ccccc1Cl	47.4%[59 µM]	.	45.8%	10.4%	95.3%
N#C/C(=C\c1ccc(-c2ccc(C(=O)O)cc2)o1)c1nc2ccccc2[nH]1	-37.1%[59 µM]	-9.1%	-0.9%	89.1µM*	?
SMILES	G9a inh	L3MBTL1 block	BAZ2B block	JMJD2A Tudor inh	HP1b binding inh
Nc1c(C(=O)c2ccccc2)sc2nsc(SCCN3CCCC3)c12	.	-6.8%	?	79.4µM*	-3.9%
O=S(=O)(c1ccc(-c2cc(C(F)(F)F)on2)s1)N1CCN(c2ccc(F)cc2)CC1	-3.0%[59 µM]	.	1.1%	-2.3%	41.2%
CCn1c(C(=O)Nc2cc(C)cc(C)c2)cc2sc(Cl)cc21	-0.1%[59 µM]	.	5.4%	-0.7%	44.1%
COc1cc2[nH]c(=S)n(CCCN3CCOCC3)c(=O)c2cc1OC	?	.	-14.9%	25.1µM*	1.0%
CCc1nc(Nc2ccccc2F)c2oc3ccccc3c2n1	50.1µM*	.	56.2µM*	-3.5%	35.4%
O=C(Nc1cccc(-c2nn3c(=O)cc(N4CCNCC4)nc3s2)c1)c1ccncc1	.	.	.	-27.2%	.
Cn1c(=O)n(Cc2ccccc2)c(=O)c2c1nc1n2CCCN1CCc1ccccc1	50.1µM*	.	?	?	?
CCC(C(=O)O)n1c2ccccc2c2cn[nH]c(=O)c21 (centres undefined)	44.7µM*	.	3.7%	-12.0%	29.6%
CC(=O)Nc1ccc(S(=O)(=O)NNC(=S)NCc2ccco2)cc1	31.6µM*	.	-22.8%	?	43.3%
Cc1nn(-c2ccccc2)c(C)c1C(=O)OCC(=O)Nc1ccc2c(c1)OCO2	79.4µM*	0.1%	-7.1%	?	-2.2%
CCc1cccc2c1NC(=O)[C@]21[C@@H]2C(=O)N(Cc3ccccc3)C(=O)[C@@H]2[C@@H]2CCCN21	44.7µM*	-4.6%	-4.3%	-17.4%	-4.1%
CCn1c(C)c(C(C)=O)c(N2CCN(c3ccc(OC)cc3)CC2)nc1=S	35.5µM*	-19.8%	?	-31.3%	-3.9%
CCOC(=O)c1ccc(-n2c(N)c(C(=O)NCc3ccco3)sc2=S)cc1	?	-8.9%	39.8µM*	25.1µM*	15.8µM*
[C-]#[N+]c1cc(-c2ccncc2)c(C)[nH]c1=O	17.7%[59 µM]	.	.	.	.
CCN(CC)c1ccc(/C=N/Nc2nc(C)cc(=O)[nH]2)c(O)c1	-9.4%[59 µM]	-27.0%	-14.7%	-21.5%	23.4%
CC(C)c1ccc(C(=O)CC2(O)C(=O)N(CCc3ccccc3)c3ccc(Cl)cc32)cc1 (centres undefined)	?	.	-3.2%	-26.6%	0.3%
CC(=O)Nc1ccc(S(=O)(=O)Nc2cc([N+](=O)[O-])ccc2C)cc1	?	-3.2%	-18.3%	10µM*	?
O=C1c2cccc3cccc(c23)C(=O)N1CC1CCN(CC(O)COc2ccc3ccccc3c2)CC1 (centres undefined)	10µM*	-1.3%	?	12.6µM*	?
Cc1ccc(C(=O)Nc2ccccc2C(=O)OCc2cc(=O)n3nc(C4CC4)sc3n2)cc1	2.2%[12.7 µM]	.	-1.1%	6.3%	42.8%
CCc1nnc(NS(=O)(=O)c2ccc(NC(=O)c3ccccc3C)cc2)s1	-48.7%	.	.	-9.6%	29.4%
O=C(Sc1nnc(-c2ccccc2)o1)N1c2ccccc2Sc2ccccc21	8.91µM*	-14.1%	?	50.1µM*	-20.2%
O=C1c2ccc(Cl)cc2S(=O)(=O)c2cccc(C(=O)N3CCC(Cc4ccccc4)CC3)c21	-19.2%[0.501 µM]	-23.8%	?	?	-10.5%
CCOC(=O)COc1ccc(C(=O)CC)cc1OC	6.8%	5.6%	-1.7%	2.1%	24.8%
CC1C=CCC2C(=O)N(c3ccc(Cl)cc3O)C(=O)C12 (centres undefined)	9.0%[59 µM]	1.4%	8.1%	15.8µM*	?
O=C(CCC1N=C2c3ccccc3N=C(SCc3ccccc3F)N2C1=O)NC1CCCCC1 (centres undefined)	13.0%[59 µM]	.	-9.1%	-0.3%	20.5%
COc1cc2nc(C3CCC3)nc(N3CCN(c4ccccn4)CC3)c2cc1OC	50.1µM*	-13.5%	50.1µM*	?	-15.7%
O=Nc1c(O)n(Cc2ccc(Cl)cc2Cl)c2ccccc12	?	-12.7%	44.7µM*	?	-2.6%

Source: PubChem BioAssay
